Screening data (PubChem)
NS1 inh = influenza NS1 inhibition; hit rate 0.4% among 270,000; AID 2326; Potency, µM (highest dose often 46.1 µM), for inactives: at the top dose activity, positive = more growth; calls by dose curve; also: actives are rising curves; nearly all actives have a fitted effect of over 50% in size
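OD600 was taken as the measure of yeast growth restored by compound in an NS1-expressing S. cerevisiae strain. Cells had been washed out of glucose medium and diluted 1:100 into galactose -URA medium, pH 6.0.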
Pf growth 48h = P. falciparum growth inhibition at 48 hours (one generation). P. falciparum luciferase growth in erythrocytes, 48 h. Potency, µM (highest dose often 28.7 µM), for the others: at the top dose activity change, negative = inhibition, actives largely listed as inhibitors. hit rate 5.9% among 310,000. AID 504832; also: % is scaled to controls: 0 for no effect and ±100 for the full control effect
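Parasite viability was followed by luminescence of a genomically integrated firefly luciferase. Cultures held 0.1% parasitemia at 2% hematocrit (final), incubated under 5% CO2 at 37 C.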
Vaccinia mCherry = inhibitors of vaccinia virus infection (mCherry reporter signal). Potency, µM (series often up to 36.5 µM), inactives show at the highest dose activity change, negative = inhibition, usual class: inhibitors. Vaccinia virus mCherry reporter infection, fluorescence. AID 720579. hit rate 0.63% among 310,000; calls by dose curve; tested in A549 cells; also: % is scaled to controls: 0 for no effect and ±100 for the full control effect; nearly all actives have a fitted effect of over 35% in size
Pf growth 96h = P. falciparum growth inhibition at 96 hour, primary screen for plastid delayed-death inhibitors. AID 504834. P. falciparum luciferase reporter growth, 96 h. hit rate 6.9% among 320,000. Potency, µM (series often up to 28.7 µM), inactives show at the highest dose activity change, negative = inhibition, actives largely listed as inhibitors; also: % is scaled to controls: 0 for no effect and ±100 for the full control effect
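Readout is luminescence from an integrated firefly luciferase in P. falciparum. Red cells, 2% hematocrit and 0.05% parasitemia final, were cultured with compound through two parasite generations (96 hours) at 37 C, 5% CO2.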
HCV inh = HCV inhibition | Huh7.5.1 HCVcc-Cre infection, luciferase reporter, 44 h | hit rate 3.4% among 340,000 | Potency, µM (highest dose often 41.8 µM), for inactives: at the highest dose activity change, negative = inhibition, usual class: inhibitors | AID 651820; also: % is scaled to controls: 0 for no effect and ±100 for the full control effect
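Luciferase read-out (15 sec integration) after a 15 min room-temperature substrate step quantifies HCVcc-Cre infection. Cells, 1,000 per well, had compound added 4 h post-plating, then virus at ~0.5 moi, and were cultured 44 h.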
Vaccinia Venus = inhibitors of vaccinia virus (Venus reporter); Vaccinia virus Venus reporter expression, fluorescence; Potency, µM (doses to about 36.5 µM), inactives show at the top dose activity change, negative = inhibition, most hits filed as inhibitors; hit rate 0.46% among 330,000; AID 720580; calls by dose curve; tested in A549 cells; also: % is scaled to controls: 0 for no effect and ±100 for the full control effect; nearly all actives have a fitted effect of over 30% in size
* = called active by the depositor; i = inactive; ? = inconclusive; / = no result given; ! = a repeat was not active; [ ] = dose if it differs, or a comment. Most compounds without a hit are left out; they make up all but 11% or so of the library. Unless noted, calls follow the shape of the dose curve; as a rule, active = well fitted inhibition curve with a large enough effect; inconclusive = small, poorly fitted or top-dose-only effect, or another doubt; inactive = no such curve, though single readings can be large or run the other way. Potency is read from the fitted curve at half-maximal effect.

SMILES	NS1 inh	Pf growth 48h	Vaccinia mCherry	Pf growth 96h	HCV inh	Vaccinia Venus
COc1cccc2c1OC[C@@H](CO)[C@H]2N(C)C(=O)Nc1ccccc1	2.5%	?	/	50.7%	3.6%	/
Cc1ccc(CNC(=O)C2(C)Oc3ccccc3NC2=O)cc1 (configuration not stated)	-8.6%	/	-18.1%	2.4%	4.9%	-9.2%
O=C(CCN1C(=O)C2C3C=CC(C3)C2C1=O)N1CCN(c2ccc(F)cc2)CC1 (configuration not stated)	-0.4%	?	/	/	1.0%	-12.3%
OC(COc1ccc(Cl)cc1)CN1C2=NCCCN2c2ccccc21 (configuration not stated)	2.8%	5.22µM*	/	?	12.6µM*	-43.9%
COc1ccc(-c2c(C)oc3c(CN4CCOCC4)c(O)ccc3c2=O)cc1	0.2%	?	-7.4%	?	1.5%	-2.3%
CC(Oc1ccc(F)cc1Br)c1nc2ccccc2c(=O)[nH]1 (configuration not stated)	-32.1%	9.28µM*	-10.0%	?	-2.4%	-13.6%
Cc1cc(-c2onc(C)c2C(=O)Nc2ccc(C(F)(F)F)cc2)no1	-0.4%	64.9%	i[7.34 µM]	70.7%	15.3%	-1.9%[7.34 µM]
Cc1ccc(-n2nc3c(c2NC(=O)c2cccs2)CS(=O)(=O)C3)c(C)c1	17.9%	21.9%	/	0.586µM*	-8.8%	/
CC(=O)Nc1ccc(NC(=O)CSc2nc(N)c(NC(=O)c3ccccc3F)c(=O)[nH]2)cc1	-1.6%	?	-4.7%	11.7µM*	20.8%	-4.7%
COc1ccc(C(C(=O)NC2CCCC2)N(C(=O)c2snc(-c3ccc(F)cc3)c2N)c2cccc(F)c2)cc1 (configuration not stated)	6.0%	?	/	0.0%	10µM*	/
COc1ccc(NC(=O)c2ccc3nc(-c4ccccc4)c(-c4ccccc4)nc3c2)c(OC)c1	-6.3%	10.3%	-12.3%	?	10.4%	-9.7%
CCN(CC)C(=O)C1CCCN(c2ccc([N+](=O)[O-])cc2)C1 (configuration not stated)	-3.2%	3.4%	-9.3%	1.65µM*	-12.8%	-0.8%
COc1ccc(C2C(C(=O)N3CCN(C)CC3)c3ccccc3C(=O)N2C2CCCCC2)cc1 (configuration not stated)	-7.9%	?	-2.4%	38.7%	-23.2%	-10.9%
C=CCN=c1scc(-c2ccccc2)n1/N=C/c1ccccn1	-30.5%	-23.8%	2.24µM*	?	14.1µM*	12.7%
COc1ccc(-n2cc(-c3ccc(OC(F)F)cc3)[n+]3c2CCCCC3)cc1	/	1.65µM*	/	?	-23.3%	/
COc1ccc(C2CCCN2C(=S)Nc2ccccc2C)cc1OC (configuration not stated)	/	9.28µM*	-8.9%	?	-8.2%	-3.7%
O=C(CN(Cc1ccco1)C(=O)c1cc(=O)[nH]c2ccccc12)Nc1ccccc1Br	5.5%	?	-20.9%[1.46 µM]	9.28µM*	3.0%	-7.4%
CCOC1(c2ccccc2)CC1C(=O)N/N=C/c1cccc([N+](=O)[O-])c1 (configuration not stated)	-2.7%	?	/	?	11.2µM*	/
Cc1ccc(C)c(Nc2nc3ccccc3n3cnnc23)c1	0.7%	0.1%	/	?	-13.1%	/
CCOc1ccc(NC(=O)Cn2nnc(C(=O)Nc3ccc(OCC)cc3)c2N)cc1	/	/	3.8%	/	/	12.3%
CS/C(=N\N(C)C(N)=O)c1ccccc1	2.8%	5.3%	i	5.0%	17.3%	-7.6%
CSc1nnc(C)c(=O)[nH]1	11.1%	-17.7%	/	14.7µM*	30.2%	/
COc1ccc(-c2c(C#Cc3ccsc3)c3cc(-c4ccc5[nH]ccc5c4)ccc3n2C)cc1	/	?	-5.1%	?	-2.8%	-8.7%
COCCCN(Cc1cc(OC)c(OC)c(OC)c1)C(=S)Nc1cccc(Cl)c1	/	/	-14.8%	/	/	-18.8%
O=C(OC(C(=O)NCc1ccco1)C(OC(=O)c1ccccc1)C(=O)NCc1ccco1)c1ccccc1 (configuration not stated)	19.4%	10.4%	-14.7%	6.2%	-2.4%	-12.6%
COc1ccc(-c2nc(-c3ccccn3)ncc2S(C)(=O)=O)cc1	/	366.3%	-2.2%	13.9%	-8.6%	-3.9%
CCc1nc(NCCCN2CCOCC2)c2oc3ccccc3c2n1	-4.3%	?	/	5.86µM*	-9.8%	-6.1%
COc1ccc(N(C(=O)c2cnccn2)C(C(=O)NC2CCCCC2)c2ccc(Cl)cc2)cc1 (configuration not stated)	/	/	-12.0%	/	-10.6%	-2.6%
O=C(NNC(=S)NC(=O)c1ccccc1Cl)c1cccc([N+](=O)[O-])c1	-72.4%	/	i	2.1%	?	-10.8%
COc1ccc(CNC(=O)c2noc(C(C)C)c2[N+](=O)[O-])cc1	11.3%	-9.0%	i	1.85µM*	-1.3%	-15.3%
